Hits are enriched below; roughly 2% of the tested compounds scored in any of these assays.
EP2 modulator: EP2 receptor (human) modulation; 260,000 tested, 0.83% active; induction, % at 25 µM; P43116; EP2-expressing cells, cAMP HTRF FRET, PGE2 co-stimulation;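 active means compounds whose cAMP rise, as percent of the full-agonist control response, exceeds 60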;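 further: rat C6 glioma line stably carrying human EP2 under a CMV promoter; the protocol text gives 20 µM as final concentration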
Target sequence (P43116 whole entry, looked up): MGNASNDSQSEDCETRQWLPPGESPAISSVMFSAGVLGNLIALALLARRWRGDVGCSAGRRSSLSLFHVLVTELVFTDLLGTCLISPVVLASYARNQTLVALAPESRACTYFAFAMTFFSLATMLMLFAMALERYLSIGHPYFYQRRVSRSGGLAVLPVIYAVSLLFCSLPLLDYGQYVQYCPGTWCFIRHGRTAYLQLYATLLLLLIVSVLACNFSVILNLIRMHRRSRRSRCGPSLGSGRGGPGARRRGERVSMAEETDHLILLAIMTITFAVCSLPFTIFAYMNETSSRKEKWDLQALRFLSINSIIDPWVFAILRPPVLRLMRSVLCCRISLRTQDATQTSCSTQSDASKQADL
S1P4 antagonist: human S1P4 receptor antagonism. O95977. AID 1510. S1P4-expressing cells, antagonist mode, reporter read-out. 220,000 tested, 0.26% active. inhibition, % at 4.98 µM; in the data active means inhibition above about 29%
EP2 antag: inhibitors of human EP2 prostaglandin E2 receptor | P43116 | C6 glioma cells expressing human EP2, cAMP TR-FRET; cells stimulated with saturating PGE2 | inhibition, % at 25 µM | 260,000 tested, 0.52% active | AID 1422;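 active means percent inhibition above 40 after rounding to a whole number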;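 further: rat C6 glioma host cells with rolipram phosphodiesterase inhibitor present; the protocol text gives 20 µM as final concentration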
S1P4 ag: agonists of human S1P4 receptor; S1P4-expressing cell line, agonist reporter assay; activation, % at 4.98 µM; AID 1509; 220,000 tested, 0.35% active; in the data active means activation above about 11%
S1P3 antag: S1P3 (human) receptor antagonism; inhibition, % at 4.98 µM; Q99500; 170,000 tested, 0.27% active; CHO S1P3 NFAT-BLA reporter, FRET fluorescence, antagonist mode;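 active means inhibition above the plate cutoff, the mean inhibition of test wells on that plate plus 3 SD, cut at about 28% in these data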;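 further: cells challenged with S1P at its EC80 of 0.8 µM; blue over green emission ratio from cleaved BLA substrate after 4 h stimulation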
S1P4 antag conf: human S1P4 antagonism, confirmation. shares compounds with S1P4 antagonist. AID 1524. inhibition, % at 4.98 µM. S1P4-expressing cell line, antagonist mode, reporter read-out. 520 tested, 71% active; in the data active means inhibition above about 30%
S1P1 antag: human S1P1 antagonism as S1P4 antagonist counter-screen. shares compounds with S1P4 antagonist. cell-based S1P1 antagonist counterscreen, inhibition. inhibition, % at 4.98 µM. 520 tested, 37% active. AID 1564; in the data active means inhibition above about 40%;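 further: receptor stimulated with S1P near its EC80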
Target sequence (P21453 whole entry, looked up): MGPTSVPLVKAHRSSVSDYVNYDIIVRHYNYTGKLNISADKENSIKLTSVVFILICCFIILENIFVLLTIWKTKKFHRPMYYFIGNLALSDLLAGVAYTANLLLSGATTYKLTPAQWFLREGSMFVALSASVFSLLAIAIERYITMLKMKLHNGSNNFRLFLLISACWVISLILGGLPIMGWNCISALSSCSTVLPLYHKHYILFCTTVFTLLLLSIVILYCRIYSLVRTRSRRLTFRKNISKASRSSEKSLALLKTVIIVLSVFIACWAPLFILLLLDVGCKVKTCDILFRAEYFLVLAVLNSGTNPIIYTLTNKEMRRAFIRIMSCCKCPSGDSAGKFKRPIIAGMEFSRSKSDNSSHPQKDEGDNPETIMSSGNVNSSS
Each line names hits and unclear results; the compound was inactive in the other large screens (follow-up assays come after a bar, where shown).

Nc1sc2c(c1C(=O)O)CCCC2	none (no result: S1P4 antagonist, S1P4 ag, S1P3 antag)
CCc1ccc(NC(=O)CSc2nc3c(C)cccc3cc2C#N)cc1	none (no result: S1P4 antagonist, S1P4 ag, S1P3 antag)
CCOC(=O)C1(Cc2ccccc2)CCN(Cc2cn(CC(=O)OC)c3ccccc23)CC1	S1P4 antagonist 30 | S1P4 antag conf inactive | S1P1 antag inactive
O=c1cc(O)c2c(=O)n(Cc3ccccc3)c3ccccc3c2o1	S1P4 antagonist 89 | S1P4 antag conf inactive | S1P1 antag inactive
CCNc1nc2c(c(=O)[nH]c(=O)n2C)n1CC(C)C	none
CCNc1nc(NC(C)(C)C)nc(N2CCCCC2)n1	S1P4 antagonist 44 | S1P4 antag conf 92 | S1P1 antag inactive
CCN1C(=O)/C(=C\C(=O)c2cccs2)c2cc(Br)ccc21	none
COc1ccc(NC(=O)/C(Cl)=C(/Cl)S(=O)(=O)Cc2ccccc2)cn1	S1P4 antagonist 66 (no result: S1P3 antag) | S1P4 antag conf 119 | S1P1 antag 62
O=C(NC(Cc1ccccc1)C(=O)O)/C(=C/c1ccccc1)NC(=O)c1ccccc1 (centres undefined)	S1P4 antagonist 45 | S1P4 antag conf inactive | S1P1 antag inactive
CSc1nc(Sc2ccc(Cl)cc2)c2ccccc2n1	none (no result: EP2 antag, S1P3 antag)
COC(=O)c1ccc2c(c1)C(C)(C)C(/C=C/c1ccccc1O)=[N+]2C	S1P4 antagonist 37 (no result: S1P3 antag) | S1P4 antag conf 116 | S1P1 antag 82
O=c1c(Cl)c(Cl)cnn1Cc1nnc(-c2ccc(Cl)cc2)o1	S1P4 antagonist 37 | S1P4 antag conf 68 | S1P1 antag inactive
O=C(Cc1ccccc1)NC1NC=CS1 (centres undefined)	none (no result: S1P4 antagonist, S1P4 ag, S1P3 antag)
CCC(c1nnnn1C1CCCC1)N(Cc1ccccc1)Cc1cc2c(C)cc(C)cc2[nH]c1=O (centres undefined)	none (no result: S1P4 antagonist, S1P4 ag, S1P3 antag)
CCCCNC(=O)CS(=O)Cc1nc(-c2ccc(C)cc2)oc1C (centres undefined)	none
COc1ccc2cc(C(c3nnnn3C3CCCC3)N3CCOCC3)c(=O)[nH]c2c1 (centres undefined)	none (no result: S1P4 antagonist, S1P4 ag, S1P3 antag)
CC(Nc1ccc(F)cc1F)C(=O)NC(=O)NC1CCCCC1 (centres undefined)	S1P4 antagonist 30 | S1P4 antag conf inactive | S1P1 antag inactive
Cc1ccc(-n2nnnc2Sc2ccc(S(=O)(=O)NCCN(C)C)cc2[N+](=O)[O-])cc1	S1P4 antagonist 49 | S1P4 antag conf 68 | S1P1 antag 59
O=c1[nH]sc2ccccc12	S1P4 antagonist 32 | S1P4 antag conf 91 | S1P1 antag inactive
CN(Cc1cc2ccccc2[nH]c1=O)C(=O)c1cccs1	none
Cc1nnc(N/N=C/c2c(Cl)cccc2Cl)n1N	S1P4 antagonist 30 | S1P4 antag conf inactive | S1P1 antag inactive
CCN1CCN(c2c(Cl)cccc2NC(=O)COc2ccc(OC)cc2)CC1	none (no result: S1P4 antagonist, S1P4 ag, S1P3 antag)
CCc1nn(CC(=O)N[C@@H](C)Cn2nc(-c3cccs3)oc2=O)c(=O)c2ccccc12	none (no result: S1P4 antagonist, S1P4 ag, S1P3 antag)
CC(C)c1ccc(CNc2c([N+](=O)[O-])c(=O)oc3ccccc23)cc1	S1P4 antagonist 32 | S1P4 antag conf inactive | S1P1 antag inactive
COc1ccc(N=C2C(=Nc3ccc(OC)cc3)N(c3ccc(OC)cc3)C(=S)N2C)cc1	S1P4 antagonist 35 (no result: S1P3 antag) | S1P4 antag conf 38 | S1P1 antag inactive
Cn1c(=O)[nH]c(=O)c2c1nc([N+](=O)[O-])n2Cc1ccccc1	S1P4 antagonist 51 | S1P4 antag conf 68 | S1P1 antag 56
COCCn1c(=NC(=O)c2cc(Cl)sc2Cl)sc2cc(S(N)(=O)=O)ccc21	none
O=S(=O)(c1cccs1)N1CCN(S(=O)(=O)c2cccs2)CC1	none
O=c1c(Cl)c(Cl)cnn1Cc1ccccc1Cl	S1P4 antagonist 46 | S1P4 antag conf 115 | S1P1 antag 58
c1cnc(Oc2ccc(-c3nnco3)cc2)cn1	S1P4 antagonist 37 | S1P4 antag conf inactive | S1P1 antag inactive
CC1=NNC(=O)/C1=C\c1cn(-c2ccccc2)nc1-c1ccc(F)cc1	S1P4 antagonist 30 | S1P4 antag conf 110 | S1P1 antag inactive
Cc1cc(N2CCOCC2)ccc1/C=C\[N+](=O)[O-]	S1P4 antagonist 39, EP2 antag 57 | S1P4 antag conf 82 | S1P1 antag inactive
O=C(CN1N=C(c2ccccc2)Cn2c(cc3sccc32)C1=O)N1CCCCC1	none (no result: S1P4 antagonist, EP2 antag, S1P4 ag, S1P3 antag)
O=C(CCSc1ccccc1)NC1CCCCCC1	S1P4 antagonist 43 | S1P4 antag conf inactive | S1P1 antag inactive
O=C(/C=C/c1c(F)cccc1Cl)c1ccc(O)cc1	S1P4 antagonist 42 | S1P4 antag conf 62 | S1P1 antag inactive
O=C(c1ccccn1)N1N=C2/C(=C/c3ccccc3)CCCC2C1c1ccccc1 (centres undefined)	none
COC1CCCC(C(=O)N2CCC(Cn3nc(-c4ccco4)ccc3=O)CC2)C1 (centres undefined)	none (no result: S1P4 antagonist, EP2 antag, S1P4 ag, S1P3 antag)
O=C1Nc2ccccc2/C1=C/C(=O)c1cccs1	S1P4 antagonist 38, EP2 antag 69 (no result: S1P3 antag) | S1P4 antag conf 64 | S1P1 antag 47
CCCc1ncc(CNC2(c3ccc(Cl)cc3)CC2)cn1	none (no result: S1P4 antagonist, S1P4 ag, S1P3 antag)
COc1cc(C)c(S(=O)(=O)N2CCCC(C)C2)cc1C (centres undefined)	none (no result: S1P4 antagonist, S1P4 ag, S1P3 antag)
COc1ccc(C[C@H]2CN3C(=NC[C@@H]3C(C)C)N2CCNC(=O)c2ccc(C)c(Br)c2)cc1	S1P4 antagonist 34 | S1P4 antag conf 41 | S1P1 antag inactive
Cc1ccc(C(=O)N/C(=C\c2ccc(-c3ccc(Cl)cc3)o2)C(=O)NCCCN(C)C)cc1	S1P4 antagonist 36 | S1P4 antag conf inactive | S1P1 antag inactive
COc1ccc(-c2noc(COc3ccc4c(c3)OCO4)n2)cc1OC	none
CCOc1ccc(N2CC(C(=O)Nc3cccc(C)c3)CC2=O)cc1 (centres undefined)	none (no result: S1P4 antagonist, S1P4 ag, S1P3 antag)
Fc1cnc(N/N=C/c2ccc(-c3ccc(Br)cc3)o2)nc1N1CCOCC1	none
COc1ccc(C2(C(=O)NC(C)Cc3ccccc3)CCOCC2)cc1OC (centres undefined)	none (no result: S1P4 antagonist, S1P4 ag, S1P3 antag)
O=c1c(Cl)c(Cl)cnn1-c1ccccc1	S1P4 antagonist 101 | S1P4 antag conf 122 | S1P1 antag 72
Cc1ccc(-c2cc(C(F)F)n3ncc(C(=O)NCc4cccnc4)c3n2)cc1	none (no result: S1P4 antagonist, S1P4 ag, S1P3 antag)
O=C(Nc1ccc(N2CCOCC2)cc1)Nc1ccc(Cl)c(Cl)c1	none (no result: S1P3 antag)
Cn1c(SCC(=O)Nc2ccc(OCc3ccccc3)cc2)nnc1C1CC1	none (no result: S1P4 antagonist, S1P4 ag, S1P3 antag)
CC(=O)Cc1nsc(NC(=O)c2cc(-c3cc(Cl)cc(Cl)c3)oc2C)n1	none (no result: S1P4 antagonist, S1P4 ag, S1P3 antag)
Clc1cccc(Cl)c1CSc1cc2c(nn1)-c1ccccc1CC2	none (no result: S1P3 antag)
CCOC(=O)COc1ccc(C(=O)Nc2cccc(Cl)c2C)cc1	S1P4 antagonist 33 | S1P4 antag conf inactive | S1P1 antag inactive
Cc1ccc(C2(C)CC(C)(C)N(C(=O)CSc3nnc(C)s3)c3ccccc32)cc1 (centres undefined)	none
COc1ccc([N+](=O)[O-])c(S(=O)(=O)c2ccccc2)n1	S1P4 antagonist 88 | S1P4 antag conf 119 | S1P1 antag 79

Assay outcomes (PubChem BioAssay)
